Source: PubChem BioAssay (NCATS)
Several values for one entry are separate records, joined by “and”; a condition that tells them apart may be missing. Identical values can stand only once. Records with an inconclusive call do not appear. Activity calls are given as the source filed them. Unless noted, calls come from the whole dose curve; as a rule, active = well fitted curve in the direction sought with a large enough effect; inconclusive = small, poorly fitted or top-dose-only effect, or another doubt; inactive = no such curve, though single readings can be large; an effect the other way counts as inactive or inconclusive.

Assays:
[1] = qHTS for Inhibitors of the Functional Ribonucleoprotein Complex (vRNP) of Lassa (LASV) Arenavirus: LASV Primary Screen - GLuc reporter signal (AID 1347082; calls by dose curve; tested in HEK293 reporter line; note: nearly all actives have a fitted effect of over 60% in size; note: potency is the fitted concentration of half-maximal effect)
[2] = qHTS for Inhibitors of the Functional Ribonucleoprotein Complex (vRNP) of Lassa (LASV) Arenavirus: Viability assay - alamar blue signal for LASV Primary Screen (AID 1347083; calls by dose curve; tested in HEK293 reporter line; note: nearly all actives have a fitted effect of over 80% in size; note: potency is the fitted concentration of half-maximal effect)
[3] = qHTS for Inhibitors of the Functional Ribonucleoprotein Complex (vRNP) of Lymphocytic Choriomeningitis Arenaviruses (LCMV): Viability assay - alamar blue signal for LCMV Primary Screen (AID 1347085; calls by dose curve; tested in HEK293 reporter line; note: nearly all actives have a fitted effect of over 80% in size; note: potency is the fitted concentration of half-maximal effect)
[4] = molecular target: Nucleoprotein (Lymphocytic choriomeningitis virus (strain Armstrong)) (UniProt P09992); test: qHTS for Inhibitors of the Functional Ribonucleoprotein Complex (vRNP) of Lymphocytic Choriomeningitis Arenaviruses (LCMV): LCMV Primary Screen - GLuc reporter signal (AID 1347086; calls by dose curve; note: series mostly up to about 57 µM; nearly all actives have a fitted effect of over 70% in size)
[5] = qHTS of pediatric cancer cell lines to identify multiple opportunities for drug repurposing: Primary screen for TC32 cells (AID 1347089); note: nearly all actives have a fitted effect of over 60% in size; note: potency is the fitted concentration of half-maximal effect
Outline: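 In the primary qHTS, MIPE compounds were tested at 11 concentrations (0.78 nM to 46 µM) and NPC compounds at 8 (0.59 nM to 46 µM) on TC32 cells for 48 h. CellTiter-Glo luminescence gave viability.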

[6] = qHTS of pediatric cancer cell lines to identify multiple opportunities for drug repurposing: Primary screen for DAOY cells (AID 1347090); note: nearly all actives have a fitted effect of over 55% in size; note: potency is the fitted concentration of half-maximal effect
Outline: (§1)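 Eight- or eleven-point concentration series, 48 h treatment at 37 degrees C in growth media; readout CellTiter-Glo luminescence. Potency and efficacy were taken from the concentration-response curves.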

[7] = qHTS of pediatric cancer cell lines to identify multiple opportunities for drug repurposing: Primary screen for SJ-GBM2 cells (AID 1347091); note: potency is the fitted concentration of half-maximal effect
Outline: as §1

[8] = qHTS of pediatric cancer cell lines to identify multiple opportunities for drug repurposing: Primary screen for A673 cells (AID 1347092); note: nearly all actives have a fitted effect of over 45% in size; note: potency is the fitted concentration of half-maximal effect
Outline: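 48 h compound exposure, A673, 500-1,000 cells/well, 37 degrees C/5% CO2. MIPE: 11-point, 0.78 nM-46 µM; NPC: 8-point, 0.59 nM-46 µM (final). Readout CellTiter-Glo luminescence after 15 min RT.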

[9] = qHTS of pediatric cancer cell lines to identify multiple opportunities for drug repurposing: Primary screen for SK-N-MC cells (AID 1347093); note: potency is the fitted concentration of half-maximal effect
Outline: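 Metabolically active cells were quantified by ATP-dependent luminescence (CellTiter-Glo, 15 min at room temperature) following 48 h treatment. Cells had been plated at 500-1,000 per well and settled for 5 h beforehand.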

[10] = qHTS of pediatric cancer cell lines to identify multiple opportunities for drug repurposing: Primary screen for BT-37 cells (AID 1347094); note: potency is the fitted concentration of half-maximal effect
Outline: (§2)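 Cells seeded at 500-1,000 cells/well in growth media, rested 5 hours at 37 degrees C, 5% CO2, then dosed; MIPE compounds at 11-point (from 0.78 nM) and NPC at 8-point (from 0.59 nM) final concentrations. Viability by CellTiter-Glo luminescence after 48 hours.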

[11] = qHTS of pediatric cancer cell lines to identify multiple opportunities for drug repurposing: Primary screen for U-2 OS cells (AID 1347096); note: nearly all actives have a fitted effect of over 50% in size; note: potency is the fitted concentration of half-maximal effect
Outline: (§3)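 Cells (500-1,000/well) in growth media were settled 5 h at 37 degrees C, then given compounds for 48 h. Viability was read as CellTiter-Glo luminescence. Primary runs used MIPE at 11 points (0.78 nM-46 µM) and NPC at 8 points (0.59 nM-46 µM); follow-ups used 11 points.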

[12] = qHTS of pediatric cancer cell lines to identify multiple opportunities for drug repurposing: Primary screen for Saos-2 cells (AID 1347097); note: nearly all actives have a fitted effect of over 40% in size; note: potency is the fitted concentration of half-maximal effect
Outline: as §2

[13] = qHTS of pediatric cancer cell lines to identify multiple opportunities for drug repurposing: Primary screen for SK-N-SH cells (AID 1347098); note: nearly all actives have a fitted effect of over 65% in size; note: potency is the fitted concentration of half-maximal effect
Outline: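 Cells (500-1,000/well) rested 5 h, then received compounds for 48 h; metabolically active cells were measured by CellTiter-Glo luminescence. Final concentrations spanned up to 46 µM (MIPE, 11-point) or 0.59 nM-46 µM (NPC, 8-point) in primary screens, 11-point in follow-ups.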

[14] = qHTS of pediatric cancer cell lines to identify multiple opportunities for drug repurposing: Primary screen for NB1643 cells (AID 1347099); note: nearly all actives have a fitted effect of over 50% in size; note: potency is the fitted concentration of half-maximal effect
Outline: as §2

[15] = qHTS of pediatric cancer cell lines to identify multiple opportunities for drug repurposing: Primary screen for LAN-5 cells (AID 1347100); note: potency is the fitted concentration of half-maximal effect
Outline: as §3

[16] = qHTS of pediatric cancer cell lines to identify multiple opportunities for drug repurposing: Primary screen for NB-EBc1 cells (AID 1347095); note: potency is the fitted concentration of half-maximal effect
Outline: as §2

Measured: Potency

Nucleoprotein (Lymphocytic choriomeningitis virus (strain Armstrong)), sequence (P09992 whole entry, looked up): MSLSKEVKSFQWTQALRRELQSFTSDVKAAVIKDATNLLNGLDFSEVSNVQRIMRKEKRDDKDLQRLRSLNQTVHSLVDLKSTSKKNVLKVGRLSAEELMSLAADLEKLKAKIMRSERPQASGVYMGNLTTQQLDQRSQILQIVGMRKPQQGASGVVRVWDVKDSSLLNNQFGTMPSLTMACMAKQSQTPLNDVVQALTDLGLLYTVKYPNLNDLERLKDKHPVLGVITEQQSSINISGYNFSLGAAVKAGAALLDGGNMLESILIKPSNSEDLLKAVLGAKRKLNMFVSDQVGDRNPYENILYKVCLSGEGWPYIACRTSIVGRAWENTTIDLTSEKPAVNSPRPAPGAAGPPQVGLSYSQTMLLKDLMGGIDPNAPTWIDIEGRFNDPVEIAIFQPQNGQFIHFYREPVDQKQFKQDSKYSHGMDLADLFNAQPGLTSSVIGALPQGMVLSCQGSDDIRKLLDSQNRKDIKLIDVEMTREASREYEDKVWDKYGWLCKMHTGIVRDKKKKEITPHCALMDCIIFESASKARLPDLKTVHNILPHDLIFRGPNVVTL

CCN(CC)CCOC(=O)C(O)(c1ccccc1)c1ccccc1
inactive: [1] | [2] | [3] | [4] | [5] | [6] | [7] | [8] | [9] | [10] | [11] | [12] | [13] | [14] | [15]

N[C@@H](Cc1ccc(N(CCCl)CCCl)cc1)C(=O)O
inactive: [1] | [2] | [3] | [4] | [11]
active: [5] 20.8 µM | [6] 16.8 µM and 18.7 µM | [7] 2.64 µM | [8] 6.68 µM and 5.9 µM | [9] 2.99 µM and 2.35 µM | [16] 3.76 µM and 235 nM | [12] 26.6 µM and 16.6 µM | [14] 9.44 µM and 16.6 µM | [15] 5.96 µM and 3.72 µM

CN(C)[C@@H]1C(=O)C(C(N)=O)=C(O)[C@@]2(O)C(=O)C3=C(O)c4c(O)cccc4[C@@](C)(O)[C@H]3C[C@@H]12
inactive: [1] | [2] | [3] | [4] | [6] | [7] | [8] | [9] | [11] | [12] | [13] | [15]

Oc1ccc(Cl)cc1Cc1ccccc1
inactive: [1] | [2] | [3] | [4] | [5] | [6] | [11]
active: [7] 12.3 µM | [8] 49.1 µM | [12] 24.6 µM and 23.7 µM | [13] 35.8 µM and 17.2 µM

Oc1ccccc1-c1ccccc1
inactive: [1] | [2] | [3] | [4] | [6] | [7] | [8] | [9] | [11] | [13] | [14] | [15]

Cc1ccc(NC(=O)c2ccc(CN3CCN(C)CC3)cc2)cc1Nc1nccc(-c2cccnc2)n1
inactive: [1] | [3]

CC(S)C(=O)NCC(=O)O (stereo not drawn)
inactive: [1] | [3] | [4]

C#C[C@]1(O)CC[C@H]2[C@@H]3CCC4=Cc5oncc5C[C@]4(C)[C@H]3CC[C@@]21C
inactive: [1] | [3] | [4]

C=CCN1CC[C@]23c4c5ccc(O)c4O[C@H]2C(=O)CC[C@@]3(O)[C@H]1C5
inactive: [1] | [2] | [4] | [6] | [7] | [8] | [9] | [10] | [11] | [12] | [13] | [14] | [15]

O=c1oc2ccccc2c(O)c1C(CC(O)c1ccc(-c2ccc(Br)cc2)cc1)c1ccccc1 (stereo not drawn)
inactive: [1] | [2] | [3] | [4] | [6] | [7] | [8] | [10] | [16] | [11] | [12] | [13] | [15]

Cc1cc(SCc2sc(-c3ccc(C(F)(F)F)c(F)c3)nc2C)ccc1OCC(=O)O
inactive: [1] | [2] | [3] | [4] | [6] | [8] | [11] | [14] | [15]

CO[C@]12CC[C@@]3(C[C@@H]1[C@](C)(O)C(C)(C)C)[C@@H]1Cc4ccc(O)c5c4[C@@]3(CCN1CC1CC1)[C@H]2O5
active: [8] 48.1 µM | [9] 30.3 µM | [10] 39.6 µM | [11] 38.2 µM | [12] 30.3 µM
inactive: [1] | [2]

O=C1c2cccc3c2[C@H](CCC3)CN1[C@@H]1CN2CCC1CC2
inactive: [1] | [3] | [4]

CNC(=O)c1cc(Oc2ccc(NC(=O)Nc3ccc(Cl)c(C(F)(F)F)c3)cc2)ccn1
active: [1] 38.5 µM | [3] 17.2 µM

CC(C)c1nc(CN(C)C(=O)N[C@H](C(=O)N[C@@H](Cc2ccccc2)C[C@H](O)[C@H](Cc2ccccc2)NC(=O)OCc2cncs2)C(C)C)cs1
inactive: [1] | [3] | [4]

CN(CCOc1ccc(NS(C)(=O)=O)cc1)CCc1ccc(NS(C)(=O)=O)cc1
inactive: [1] | [2] | [4]

NC12CC3CC(CC(C3)C1)C2
inactive: [1] | [3] | [4]

C[C@]12C/C(=C/O)C(=O)C[C@@H]1CC[C@@H]1[C@@H]2CC[C@@]2(C)[C@H]1CC[C@]2(C)O
inactive: [1] | [2] | [3] | [4] | [6] | [11]
active: [9] 23.7 µM

CC1=C2C[C@@H]3[C@@H](CC=C4C[C@@H](O)CC[C@@]43C)[C@@H]2CC[C@]12O[C@H]1C[C@H](C)CN[C@H]1[C@H]2C
active: [13] 6.07 µM
inactive: [1] | [2] | [3] | [4] | [9] | [10] | [11] | [12] | [15]

Nc1ncn([C@@H]2O[C@H](CO)[C@@H](O)[C@H]2O)c(=O)n1
inactive: [1] | [3]

Cn1cnc([N+](=O)[O-])c1Sc1ncnc2nc[nH]c12
active: [2] 50.1 µM
inactive: [1] | [4]

COC1=CC(=O)C[C@@H](C)[C@]12Oc1c(Cl)c(OC)cc(OC)c1C2=O
inactive: [1] | [3]

O=C(C1CCCCC1)N1CC(=O)N2CCc3ccccc3C2C1 (stereo not drawn)
inactive: [1] | [3] | [4]

O=C(O)c1ccc2[nH]cc(CCCCN3CC=C(c4ccccc4)CC3)c2c1
inactive: [1] | [2] | [3] | [4] | [6] | [7] | [8] | [9] | [11] | [13] | [15]

C#Cc1cccc(Nc2ncnc3cc(OCCOC)c(OCCOC)cc23)c1
inactive: [1] | [4]
active: [2] 7.69 µM

CC[C@H](C)C(=O)O[C@H]1C[C@@H](C)C=C2C=C[C@H](C)[C@H](CC[C@@H]3C[C@@H](O)CC(=O)O3)[C@H]21
inactive: [1] | [2] | [4]

CN(Cc1cnc2nc(N)nc(N)c2n1)c1ccc(C(=O)N[C@@H](CCC(=O)O)C(=O)O)cc1
inactive: [1] | [3] | [4]

O=C(c1ccc(OCCN2CCCCC2)cc1)c1c(-c2ccc(O)cc2)sc2cc(O)ccc12
inactive: [1] | [3]

CN1CCC[C@@H]1CCO[C@](C)(c1ccccc1)c1ccc(Cl)cc1
inactive: [1] | [3]

CNS(=O)(=O)Cc1ccc2[nH]cc(CCN(C)C)c2c1
inactive: [1] | [2] | [4]

CC12CC3CC(C)(C1)CC(N)(C3)C2
inactive: [1] | [3] | [4]

CC(C)(C)NC(=O)[C@H]1CC[C@H]2[C@@H]3CC[C@H]4NC(=O)C=C[C@]4(C)[C@H]3CC[C@]12C
inactive: [1] | [2] | [4]

CC(C)(C)CC(C)(C)c1ccc(O)cc1
inactive: [1] | [2] | [3] | [4] | [6] | [14]
active: [7] 21.7 µM | [9] 27.3 µM | [16] 30.6 µM | [12] 30.6 µM and 21.1 µM | [13] 25 µM

C=C1C[C@@H]2[C@H](CC[C@]3(C)C(=O)CC[C@@H]23)[C@@]2(C)C=CC(=O)C=C12
inactive: [1] | [2] | [3] | [4] | [6] | [7] | [16] | [11] | [13] | [15]

CS(=O)c1ccc(-c2nc(-c3ccc(F)cc3)c(-c3ccncc3)[nH]2)cc1 (stereo not drawn)
inactive: [1] | [3] | [4]

CC(C)c1c(C(=O)Nc2ccccc2)c(-c2ccccc2)c(-c2ccc(F)cc2)n1CC[C@@H](O)C[C@@H](O)CC(=O)O
inactive: [1] | [2] | [4]

Clc1ccc(COC(Cn2ccnc2)c2ccc(Cl)cc2Cl)cc1 (stereo not drawn)
active: [8] 23.5 µM
inactive: [1] | [2] | [3] | [4] | [11]

CN1C[C@H]2c3ccccc3Oc3ccc(Cl)cc3[C@@H]2C1
inactive: [1] | [2] | [4]

CC1(C)O[C@@H]2[C@@H](CO[C@@]3(COS(N)(=O)=O)OC(C)(C)O[C@@H]23)O1
inactive: [1] | [3] | [4]

CNC(=O)c1ccc(N2C(=S)N(c3ccc(C#N)c(C(F)(F)F)c3)C(=O)C23CCC3)cc1F
active: [6] 3.72 µM | [8] 18.7 µM | [9] 5.9 µM | [13] 19.2 µM
inactive: [1] | [2] | [3] | [5] | [7] | [12]

Clc1ccc(CCC(Cn2ccnc2)Sc2c(Cl)cccc2Cl)cc1 (stereo not drawn)
inactive: [1] | [2] | [3] | [4] | [6] | [7]
active: [8] 23.5 µM | [9] 23.5 µM | [15] 20.9 µM

CCN(CC)C(=O)N[C@@H]1C=C2c3cccc4[nH]cc(c34)C[C@@H]2N(C)C1
inactive: [1] | [2] | [4] | [5] | [6] | [7] | [8] | [9] | [10] | [16] | [11] | [12] | [13] | [15]

CC(C)CC(N(C)C)C1(c2ccc(Cl)cc2)CCC1 (stereo not drawn)
inactive: [10]

CCC(=O)C(CC(C)N(C)C)(c1ccccc1)c1ccccc1 (stereo not drawn)
inactive: [14]

C[C@@H]1[C@@H](CC(C[C@H]2O[C@@H]3O[C@]4(C)CC[C@@H]5[C@H](C)CC[C@@H]([C@H]2C)[C@@]35OO4)C[S+](=O)([O-])c2ccc(COC(=O)N(C)C)cc2)O[C@@H]2O[C@]3(C)CC[C@H]4[C@H](C)CC[C@@H]1[C@@]24OO3 (stereo partly drawn)
active: [14] 1.05 µM
